# Measurements as given in PubChem BioAssay AID652104 (National Center for Advancing Translational Sciences (NCATS), 2013).
# Values joined by “and” are separate entries in the source; they are usually repeats but may differ in a detail not shown here. Equal entries are not always repeated. In all, about 410,000 compounds went through this assay and about 7,200 (1.8%) were called active. Roughly 7% stayed inconclusive and do not appear here. The entries come from a sample that favours actives as a whole. Where a call stands in place of a potency, no number is given. Unmarked numbers belong to inactive results. Calls come from the whole dose curve; as a rule, active = well fitted activation curve with a large enough effect; inconclusive = small, poorly fitted or top-dose-only effect, or another doubt; inactive = no such curve, though single readings can be large or run the other way.
# Test: qHTS of TDP-43 Inhibitors; note: nearly all actives have a fitted effect of over 50% in size
# Conditions: TDP-43 expressing yeast growth rescue, BacTiter-Glo, 24 h; series mostly up to 46.1 µM
# Outline: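 Readout is BacTiter-Glo luminescence of cell growth, so inhibitors register as activators. TDP-43-expressing yeast at OD600=0.02 in galactose medium, after raffinose pregrowth to mid-log, were incubated with compound for 24 hr at 30 deg C.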
# Potency is the fitted concentration of half-maximal effect.
SMILES,Potency,growth rescue (activation)
O=C(NCc1ccc2c(c1)CCN2C(=O)c1ccccc1)Nc1cc(F)ccc1F,inactive,
Cc1ccc(C(=O)Nc2ccc(OCc3cc(=O)n4c(C)csc4n3)cc2)cc1,inactive,
O=C(N/N=C\c1ccc(-c2ccc(Cl)c(Cl)c2)o1)C(=O)N1CCCC1,inactive,
COc1ccc(-c2cn3nc(N4CCC(C(=O)Nc5cccc(C)c5C)CC4)sc3n2)cc1,inactive,
COc1ccc(C(=O)c2oc3ccccc3c2NC(=O)COc2cccc(C)c2)cc1,,9.29% [at 9.22 µM]
Cc1ccc(CN2C(=O)SC(Nc3ccccc3)C2=O)cc1 (stereo not given),inactive,
Cn1nc(-c2ccccc2)c(-c2ccccc2)c(C(=O)Nc2ccc(S(N)(=O)=O)cc2)c1=O,inactive,
CCOCCCNC(=O)c1c(NC(=O)Cc2coc3c(C)c(C)ccc23)sc2c1CCC2,inactive,
COc1cc(NC(=O)c2noc3c2CSc2ccccc2-3)cc(OC)c1OC,inactive,
Cc1ccc(-c2c3c(=O)n(C)c(=O)n(C)c3cn2-n2cnnc2)cc1,inactive,
COc1cc(C(=O)Nc2ccc(OCc3cc(=O)n4ccc(C)cc4n3)cc2)cc(OC)c1OC,inactive,
CC(NC(=O)c1cc(Sc2ccc(F)cc2F)nc2ccccc12)c1ccccc1 (stereo not given),inactive,
Cc1cccc(CNC(=O)c2sc(=O)n(Cc3ccccc3C)c2C)c1,inactive,
O=C(Cn1c(=O)n(Cc2ccccc2)c(=O)c2sc3ccccc3c21)Nc1ccccc1F,inactive,
CCCCC(=O)Nc1ccccc1N1CCN(c2ccc(F)cc2)CC1,22.4 µM (active),
CCS(=O)(=O)N1CCC(n2c(C)nc3cccnc32)CC1,inactive,
CCCCN(C(=O)CSCC(=O)Nc1ccc(OC)cc1)c1c(N)n(CCC)c(=O)[nH]c1=O,inactive,
O=C(Nc1nnc(S(=O)(=O)N2CCCc3ccccc32)s1)c1cccc(F)c1,inactive,
C[C@@H]1NS(=O)(=O)c2cc(Cl)ccc2O[C@@H]1c1ccccc1,17.8 µM (active),
CCOc1ccccc1C(=O)NC1(C(F)(F)F)NC(=O)N(CCc2ccc(OC)c(OC)c2)C1=O (stereo not given),inactive,
CN(C)c1ccc(-c2nnc(-c3cccnc3)o2)cc1,10 µM (active),
Cc1ccc(CN2CCC(CNC(=O)c3cnn(-c4ccc(C)cc4)c3C3CCN(C(=O)OC(C)(C)C)CC3)CC2)cc1,inactive,
O=C(CO/N=C/c1ccccc1OC(F)F)NC1CCCC1,,26.6% [at 9.22 µM]
O=C(/C=C/c1cn(CC(O)CN2CCc3ccccc32)c2ccccc12)c1ccc(Br)cc1 (stereo not given),inactive,

SMILES,Potency,growth rescue (activation)
CCC(=O)N1CCc2cc(CNC(=O)Nc3ccccc3Cl)ccc21,inactive,
COc1cccc(C2=CC(=O)C[C@H](c3ccc(OC)c(OC)c3)C2)c1,15.8 µM (active),
Oc1ccc(-c2nncn2-c2ccccc2)cc1,inactive,
Cc1cccc(N2CCN(C(=O)CCSCc3ccccc3F)CC2)c1C,20 µM (active),
CC(C)(C)Cc1c(C2CCCCC2)nc2ccc(Br)cn12,28.2 µM (active),
Cc1ccc(CCNC(=O)c2ccc(CS(=O)(=O)Cc3cccc(C)c3)o2)cc1,inactive,
CS(=O)(=O)N(CC(=O)N1CCN(c2cccc(Cl)c2)CC1)c1ccccc1,inactive,
CCn1c(COc2ccc(OC)cc2)nnc1SCC(=O)Nc1cc(OC)ccc1OC,17.8 µM (active),
O=C(COc1ccccc1Cl)Nc1ccc2nc(SCC(=O)N3CCCC3)sc2c1,inactive,
Cc1ccc(CCNC(=O)C2CCN(c3nnc(-n4cccc4CNc4ccc(C)cc4)s3)CC2)cc1,inactive,
CC1=C(C(=O)N2CCN(c3cccc(C(F)(F)F)c3)CC2)C2(CCCCC2)OC1=O,inactive,
COc1cc([N+](=O)[O-])ccc1NC(=S)N1CCN(c2ccccn2)CC1,inactive,
Cc1c(Cl)cccc1NC(=S)N(Cc1ccccc1)Cc1cccnc1,inactive,
Cn1c(=O)c2c(n3c4ccccc4nc13)NC(=O)CC2c1cccc(Cl)c1 (stereo not given),inactive,
COc1ccc(N)cc1NC(=O)CN1CCOCC1,inactive,
CSCc1cc(N(C)C)nc(SCc2ccc(Cl)cc2Cl)n1,inactive,
COc1ccc(OC)c(-n2nnc3c(sc4nc(C)c(Br)c(C)c43)c2=O)c1,inactive,
CCOc1ccccc1C(=O)Nc1ccc2c(c1)N(C)C(=O)c1ccccc1S2,inactive,
CC1Cc2nc(SCC(=O)Nc3ccccc3F)n(C)c(=O)c2S1 (stereo not given),inactive,
COc1ccc(CN2CC(C(=O)NC3CCCCC3)CC2=O)cc1 (stereo not given),inactive,
COc1ccc(-c2nc(S(=O)(=O)c3ccccc3)c(N3CCCCC3)o2)cc1,inactive,
C=CCNc1nc(C)nc(OC)n1,inactive,
O=S1(=O)CC(N2CCC(Cc3ccccc3)CC2)CN1Cc1ccccc1 (stereo not given),inactive,
CCn1nccc1C(=O)Nc1ccc(S(=O)(=O)NC23CC4CC(CC(C4)C2)C3)cc1,inactive,

SMILES,Potency,growth rescue (activation)
COc1cccc(NC(=O)CN(C)C(=O)c2cc(Cl)nc3ccccc23)c1,inactive,
Cc1cccc(NC(=O)CSc2nnc(CNC(=O)c3cccc(C)c3)n2-c2ccccc2)c1,inactive,
COc1cccc(N2CCN(S(=O)(=O)c3ccc4c(c3)CCCN4C(C)=O)CC2)c1,inactive,
COc1ccc(-c2nnc(SCC(=O)Nc3ccc(C(C)C)cc3)nc2-c2ccc(OC)c(OC)c2)cc1OC,inactive,
C[C@@H](Nc1nc(-c2ccccc2)nc2c1oc1ccccc12)C(=O)O,inactive,
O=C(CSc1nc(Nc2ccc(F)c(F)c2)c2ccccc2n1)c1ccc(Cl)cc1,inactive,
CCOc1ccccc1C(=O)NC1(C(F)(F)F)C(=O)Nc2c1c(=O)[nH]c(=O)n2-c1ccc(F)cc1 (stereo not given),inactive,
CCc1nc(Nc2ccc3nccnc3c2)c2oc3ccccc3c2n1,inactive,
Cc1sc2ncnc(N3CCC(C(=O)Nc4ccc(F)cc4Cl)CC3)c2c1C,15.8 µM (active),
CCn1nnc2cc(C(=O)Nc3ccc(C(=O)OC(C)C)cc3)ccc21,11.2 µM (active),
Cc1ccc(C(=O)Nc2ccccc2F)cc1S(=O)(=O)N1CCOCC1,inactive,
COc1ccc(-n2cnc3cc(C(=O)NC4CCCC4)ccc32)cc1,28.2 µM (active) and 17.8 µM (active),
COc1ccc(CCn2cc3c(c2-c2ccc(Br)cc2)c(=O)n(C)c(=O)n3C)cc1OC,inactive,
COc1cc(F)ccc1-c1cc(C(=O)NCC2CCCCC2)[nH]n1,25.1 µM (active),
Cc1ccc2c(c1)N(C(=O)CCC(=O)N1CCc3ccccc3C1)CCO2,inactive,
CCCCOc1ccc(NC(=O)c2cc3c(n(-c4ccc(Cl)cc4)c2=O)CCCC3=O)cc1,inactive,
CC(=O)c1c(C)n(S(=O)(=O)c2ccc(Cl)cc2)c2ccc(NS(=O)(=O)c3ccc(Cl)cc3)cc12,inactive,
CCC(C(=O)Nc1cc(OC)ccc1OC)n1c(=O)c(C(F)(F)F)nc2ccccc21 (stereo not given),inactive,
CC(C)(C)c1ccc(S(=O)(=O)N2CCN(C(=O)c3cc(-c4ccc(Br)cc4)n[nH]3)CC2)cc1,inactive,
Cc1ccc(CNC(=O)CCc2c(C)nc3c(c(C)nn3-c3ccccc3)c2C)cc1,inactive,
O=[N+]([O-])c1ccc2oc(-c3cccc(O)c3)nc2c1,7.94 µM (active),
Cn1c(=O)c2c(-c3ccccc3Br)n(Cc3ccccc3)cc2n(C)c1=O,22.4 µM (active),
Cc1cccc(NC(=O)N2CCN(C)c3ncccc32)c1C,inactive,
COc1ccc(CCNC(=O)c2ccc3c(c2)sc2nc(-c4ccc(C)cc4)cn23)cc1OC,inactive,

SMILES,Potency,growth rescue (activation)
CC(C)NC(=O)C1CCC(Cn2c(=O)c3sccc3n(Cc3ccc(F)cc3)c2=O)CC1 (stereo not given),inactive,
COc1cc2[nH]c(=O)n(Cc3ccc(C(=O)NCc4ccc(C)cc4)cc3)c(=O)c2cc1OC,inactive,
COc1ccc2[nH]c3ccc(OC)cc3c2c1,8.91 µM (active),
Cc1ccccc1-n1c(SCC(=O)Nc2cccc3ccccc23)nc(O)cc1=O,inactive,
O=C(CCSc1ccccc1)NCCSc1ccccn1,inactive,
COc1ccc(CCNS(=O)(=O)c2cccc([N+](=O)[O-])c2)cc1,,-3.92% [at 1.82 µM]
O=C(c1ccc(N2CCOCC2)c([N+](=O)[O-])c1)N1CCN(c2ccccc2F)CC1,14.1 µM (active),
CCC(=O)N1CCc2cc(Br)cc(S(=O)(=O)CCC(=O)NCc3ccccc3OC)c21,inactive,
Cc1ccc(OCC(=O)Nc2ccc(OCc3cc(=O)n4c(C)csc4n3)cc2)cc1C,inactive,
CCn1cc(C(=O)N2CCN(c3cc(Cl)ccc3C)CC2)c(=O)c2cc(S(=O)(=O)N3CCCC3)ccc21,inactive,
CCN(C(=O)CSc1nnc(C)n2c1cc1occc12)c1ccccc1,inactive,
CCOC(=O)CSc1ncc(-c2cccc(Cl)c2)cn1,inactive,
O=C(COC(=O)c1cccc(Cl)c1)NC1CCCCCCC1,22.4 µM (active),
O=C1[C@@H]2C(c3cccnc3)=NO[C@@H]2C(=O)N1c1ccc(Cl)cc1Cl,35.5 µM (active),
O=C1C=C(c2ccnc3cc(Cl)ccc23)C[C@@H](c2ccc3c(c2)OCO3)C1,22.4 µM (active),
CCc1cc2c(SCC(=O)Nc3ncc(Cl)c(C)c3Cl)ncnc2s1,inactive,
COc1ccc(-c2ccc(C(=O)NCCN3CCOCC3)c3occc23)c(C)c1,inactive,
CCOC(=O)Cc1csc(SCc2cc(=O)oc3cc(O)ccc23)n1,inactive,
CCOC(=O)c1ccc(NC(=O)c2c(NCc3cccs3)sc3c2CCCC3)cc1,inactive,
COc1ccccc1N1CCN(C(=O)c2cc3c(-c4ccc(Cl)cc4)nn(C)c3s2)CC1,35.5 µM (active),
Nc1cccc(-c2cncc(N3CCN(Cc4ccccn4)CC3)n2)c1,inactive,
CCOc1ccccc1NC(=O)C1CCCN(S(=O)(=O)c2cn(C)cn2)C1 (stereo not given),inactive,
COCCNc1ncnc2c1c(-c1ccccc1)cn2-c1ccc(C)c(Cl)c1,12.6 µM (active),
